# The sample as a whole holds a higher share of the strongest signals than the screen did.
# B1: TREM-2 (Mus musculus), Q99NH8 (protein)
# chain: MGPLHQFLLLLITALSQALNTTVLQGMAGQSLRVSCTYDALKHWGRRKAWCRQLGEEGPCQRVVSTHGVWLLAFLKKRNGSTVIADDTLAGTVTITLKNLQAGDAGLYQCQSLRGREAEVLQKVLVEVLEDPLDDQDAGDLWVPEESSSFEGAQVEHSTSRNQETSFPPTSILLLLACVLLSKFLAASILWAVARGRQKPGTPVVRGLDCGQDAGHQLQILTGPGGT
# B2: Gal 3 (Homo sapiens), P17931 (protein)
# chain: MADNFSLHDALSGSGNPNPQGWPGAWGNQPAGAGGYPGASYPGAYPGQAPPGAYPGQAPPGAYHGAPGAYPGAPAPGVYPGPPSGPGAYPSSGQPSAPGAYPATGPYGAPAGPLIVPYNLPLPGGVVPRMLITILGTVKPNANILDFQRGNDVAFHFNPRFNENNRRVIVCNTKLDNNWAREERQSVFPFESGKPFKIQVLVEPDHFKVAVNDAHLLQYNHRVKKLNEISKLGISGDIDLTSASYTMI
# How the values were obtained:
# Assay in all cases: glycan array binding signal (z-score within array); higher = stronger binding
# [1] = target: Fuc(a1-2)Gal(b1-4)GlcNAc; conditions: glycan notation: IUPAC condensed, linker removed
# Summary of the method: (§1)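 Columns mapping to the same glycan were averaged after glycan names were converted to IUPAC-condensed notation. The data come from 3228 arrays in the Consortium for Functional Glycomics database, limited to those with an available protein sequence. Binding is reported as a within-array Z-score averaged across arrays of one protein sequence and across linkers.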
# [2] = target: Gal(b1-3)GalNAc(b1-4)[Neu5Ac(a2-3)]Gal(b1-4)Glc; conditions: glycan notation: IUPAC condensed, linker removed
# Summary of the method: as §1
# [3] = target: Gal(b1-3)[Fuc(a1-4)]GlcNAc; conditions: glycan notation: IUPAC condensed, linker removed
# Summary of the method: as §1
# [4] = target: Gal(b1-3)[GlcNAc(b1-6)]GalNAc; conditions: glycan notation: IUPAC condensed, linker removed
# Summary of the method: as §1
# [5] = target: Gal(b1-4)GlcNAc(b1-3)Gal(b1-4)GlcNAc(b1-3)Gal(b1-4)GlcNAc; conditions: glycan notation: IUPAC condensed, linker removed
# Summary of the method: as §1
# [6] = target: Gal(b1-4)GlcNAc(b1-6)[Gal(b1-3)]GalNAc; conditions: glycan notation: IUPAC condensed, linker removed
# Summary of the method: as §1
# [7] = target: Gal3S(b1-4)Glc6S; conditions: glycan notation: IUPAC condensed, linker removed
# Summary of the method: as §1
# [8] = target: Gal3S(b1-4)GlcNAc6S; conditions: glycan notation: IUPAC condensed, linker removed
# Summary of the method: as §1
# [9] = target: Gal3S6S(b1-4)GlcNAc; conditions: glycan notation: IUPAC condensed, linker removed
# Summary of the method: as §1
# [10] = target: Gal3S6S(b1-4)GlcNAc6S; conditions: glycan notation: IUPAC condensed, linker removed
# Summary of the method: as §1
# [11] = target: Gal6S(b1-4)Glc6S; conditions: glycan notation: IUPAC condensed, linker removed
# Summary of the method: as §1
# [12] = target: GlcNAc(b1-6)Gal(b1-4)GlcNAc; conditions: glycan notation: IUPAC condensed, linker removed
# Summary of the method: as §1
# [13] = target: Man(a1-2)Man(a1-2)Man(a1-3)Man; conditions: glycan notation: IUPAC condensed, linker removed
# Summary of the method: as §1
# [14] = target: Neu5Ac(a2-3)Gal(b1-3)GlcNAc6S; conditions: glycan notation: IUPAC condensed, linker removed
# Summary of the method: as §1
# [15] = target: Neu5Ac(a2-3)Gal(b1-4)GlcNAc; conditions: glycan notation: IUPAC condensed, linker removed
# Summary of the method: as §1
# [16] = target: Neu5Ac(a2-3)Gal(b1-4)[Fuc(a1-3)]GlcNAc(b1-3)Gal(b1-4)GlcNAc; conditions: glycan notation: IUPAC condensed, linker removed
# Summary of the method: as §1
# [17] = target: Neu5Ac(a2-3)[GalNAc(b1-4)]Gal(b1-4)Glc; conditions: glycan notation: IUPAC condensed, linker removed
# Summary of the method: as §1
# [18] = target: Neu5Ac(a2-3)[Neu5Ac(a2-6)]GalNAc; conditions: glycan notation: IUPAC condensed, linker removed
# Summary of the method: as §1
# [19] = target: Neu5Ac(a2-8)Neu5Ac; conditions: glycan notation: IUPAC condensed, linker removed
# Summary of the method: as §1
# [20] = target: Fuc(a1-2)Gal(b1-4)GlcNAc(b1-3)Gal(b1-4)GlcNAc(b1-3)Gal(b1-4)GlcNAc; conditions: glycan notation: IUPAC condensed, linker removed; mutation: G182A
# Summary of the method: as §1
# [21] = target: Fuc(a1-2)Gal(b1-4)GlcNAc(b1-3)GalNAc; conditions: glycan notation: IUPAC condensed, linker removed; mutation: G182A
# Summary of the method: as §1
# [22] = target: Fuc(a1-2)[Gal(a1-3)]Gal(b1-4)GlcNAc; conditions: glycan notation: IUPAC condensed, linker removed; mutation: G182A
# Summary of the method: as §1
# [23] = target: Fuc(a1-2)[Gal(a1-3)]Gal(b1-4)GlcNAc(b1-2)Man(a1-3)[Fuc(a1-2)[Gal(a1-3)]Gal(b1-4)GlcNAc(b1-2)Man(a1-6)]Man(b1-4)GlcNAc(b1-4)GlcNAc; conditions: glycan notation: IUPAC condensed, linker removed; mutation: G182A
# Summary of the method: as §1
# [24] = target: Fuc(a1-2)[GalNAc(a1-3)]Gal(b1-4)GlcNAc(b1-2)Man(a1-3)[Fuc(a1-2)[GalNAc(a1-3)]Gal(b1-4)GlcNAc(b1-2)Man(a1-6)]Man(b1-4)GlcNAc(b1-4)GlcNAc; conditions: glycan notation: IUPAC condensed, linker removed; mutation: G182A
# Summary of the method: as §1
# [25] = target: Fuc(a1-2)[GalNAc(a1-3)]Gal(b1-4)GlcNAc(b1-3)Gal(b1-4)GlcNAc(b1-3)Gal(b1-4)GlcNAc; conditions: glycan notation: IUPAC condensed, linker removed; mutation: G182A
# Summary of the method: as §1
# [26] = target: Fuc(a1-3)[Gal(b1-4)]GlcNAc(b1-2)Man(a1-3)[Fuc(a1-3)[Gal(b1-4)]GlcNAc(b1-2)Man(a1-6)]Man(b1-4)GlcNAc(b1-4)GlcNAc; conditions: glycan notation: IUPAC condensed, linker removed; mutation: G182A
# Summary of the method: as §1
# [27] = target: Fuc(a1-3)[Gal(b1-4)]GlcNAc(b1-3)Gal(b1-3)[Fuc(a1-4)]GlcNAc; conditions: glycan notation: IUPAC condensed, linker removed; mutation: G182A
# Summary of the method: as §1
# [28] = target: Gal(a1-3)GalNAc; conditions: glycan notation: IUPAC condensed, linker removed; mutation: G182A
# Summary of the method: as §1
# [29] = target: Gal(a1-4)Gal(b1-4)Glc; conditions: glycan notation: IUPAC condensed, linker removed; mutation: G182A
# Summary of the method: as §1
# [30] = target: Gal(b1-3)GalNAc(b1-4)Gal(b1-4)Glc; conditions: glycan notation: IUPAC condensed, linker removed; mutation: G182A
# Summary of the method: as §1
# [31] = target: Gal(b1-4)GlcNAc(b1-2)Man(a1-6)[Man(a1-3)]Man(b1-4)GlcNAc(b1-4)GlcNAc; conditions: glycan notation: IUPAC condensed, linker removed; mutation: G182A
# Summary of the method: as §1
# [32] = target: Gal(b1-4)GlcNAc(b1-6)Gal(b1-4)GlcNAc; conditions: glycan notation: IUPAC condensed, linker removed; mutation: G182A
# Summary of the method: as §1
# [33] = target: Gal3S(b1-3)[Fuc(a1-4)]GlcNAc; conditions: glycan notation: IUPAC condensed, linker removed; mutation: G182A
# Summary of the method: as §1
# [34] = target: GalNAc(a1-3)Gal; conditions: glycan notation: IUPAC condensed, linker removed; mutation: G182A
# Summary of the method: as §1
# [35] = target: GalNAc(b1-3)Gal(a1-6)Gal(b1-4)Glc; conditions: glycan notation: IUPAC condensed, linker removed; mutation: G182A
# Summary of the method: as §1
# [36] = target: GlcNAc(a1-4)Gal(b1-4)GlcNAc(b1-3)Gal(b1-4)GlcNAc(b1-3)Gal(b1-4)GlcNAc; conditions: glycan notation: IUPAC condensed, linker removed; mutation: G182A
# Summary of the method: as §1
# [37] = target: GlcNAc(b1-3)Gal(b1-4)GlcNAc(b1-3)Gal(b1-4)GlcNAc; conditions: glycan notation: IUPAC condensed, linker removed; mutation: G182A
# Summary of the method: as §1
# [38] = target: GlcNAc3Prop(b1-4)GlcNAc; conditions: glycan notation: IUPAC condensed, linker removed; mutation: G182A
# Summary of the method: as §1
# [39] = target: Man(a1-2)Man(a1-3)Man; conditions: glycan notation: IUPAC condensed, linker removed; mutation: G182A
# Summary of the method: as §1
# [40] = target: Man(a1-2)Man(a1-3)[Man(a1-2)Man(a1-6)]Man; conditions: glycan notation: IUPAC condensed, linker removed; mutation: G182A
# Summary of the method: as §1
# [41] = target: Neu5Ac(a2-3)Gal(b1-3)[Fuc(a1-4)]GlcNAc(b1-3)Gal(b1-3)[Fuc(a1-4)]GlcNAc; conditions: glycan notation: IUPAC condensed, linker removed; mutation: G182A
# Summary of the method: as §1
# [42] = target: Neu5Ac(a2-3)Gal(b1-4)GlcNAc(b1-2)Man(a1-3)[Neu5Ac(a2-6)Gal(b1-4)GlcNAc(b1-2)Man(a1-6)]Man(b1-4)GlcNAc(b1-4)GlcNAc; conditions: glycan notation: IUPAC condensed, linker removed; mutation: G182A
# Summary of the method: as §1
# [43] = target: Neu5Ac(a2-3)GalNAc; conditions: glycan notation: IUPAC condensed, linker removed; mutation: G182A
# Summary of the method: as §1
# [44] = target: Neu5Ac(a2-6)Gal(b1-4)Glc; conditions: glycan notation: IUPAC condensed, linker removed; mutation: G182A
# Summary of the method: as §1
# [45] = target: Neu5Ac(a2-6)Gal(b1-4)GlcNAc; conditions: glycan notation: IUPAC condensed, linker removed; mutation: G182A
# Summary of the method: as §1
# [46] = target: Neu5Ac(a2-6)Gal(b1-4)GlcNAc(b1-3)GalNAc; conditions: glycan notation: IUPAC condensed, linker removed; mutation: G182A
# Summary of the method: as §1
# [47] = target: Neu5Ac(a2-6)GlcNAc(b1-4)GlcNAc(b1-4)GlcNAc; conditions: glycan notation: IUPAC condensed, linker removed; mutation: G182A
# Summary of the method: as §1
# [48] = target: Neu5Ac(a2-8)Neu5Ac(a2-8)Neu5Ac(a2-3)[GalNAc(b1-4)]Gal(b1-4)Glc; conditions: glycan notation: IUPAC condensed, linker removed; mutation: G182A
# Summary of the method: as §1
# [49] = target: Neu5Ac9Ac(a2-6)Gal(b1-4)GlcNAc; conditions: glycan notation: IUPAC condensed, linker removed; mutation: G182A
# Summary of the method: as §1
# [50] = target: Neu5Gc(a2-3)Gal(b1-4)Glc; conditions: glycan notation: IUPAC condensed, linker removed; mutation: G182A
# Summary of the method: as §1
binder,measurement,setting,value
B1,glycan array binding signal (z-score),[1],-0.407
same,glycan array binding signal (z-score),[2],-0.342
same,glycan array binding signal (z-score),[3],-0.368
same,glycan array binding signal (z-score),[4],-0.349
same,glycan array binding signal (z-score),[5],-0.287
same,glycan array binding signal (z-score),[6],-0.354
same,glycan array binding signal (z-score),[7],4.24
same,glycan array binding signal (z-score),[8],4.02
same,glycan array binding signal (z-score),[9],4.4
same,glycan array binding signal (z-score),[10],4.74
same,glycan array binding signal (z-score),[11],3.17
same,glycan array binding signal (z-score),[12],-0.382
same,glycan array binding signal (z-score),[13],-0.305
same,glycan array binding signal (z-score),[14],-0.078
same,glycan array binding signal (z-score),[15],-0.391
same,glycan array binding signal (z-score),[16],-0.043
same,glycan array binding signal (z-score),[17],-0.373
same,glycan array binding signal (z-score),[18],0.289
same,glycan array binding signal (z-score),[19],-0.304
B2,glycan array binding signal (z-score),[1]; mutation: G182A,-0.188
same,glycan array binding signal (z-score),[20],5.12
same,glycan array binding signal (z-score),[21],-0.187
same,glycan array binding signal (z-score),[22],1.68
same,glycan array binding signal (z-score),[23],9.17
same,glycan array binding signal (z-score),[24],5.25
same,glycan array binding signal (z-score),[25],6.29
same,glycan array binding signal (z-score),[26],-0.191
same,glycan array binding signal (z-score),[27],-0.188
same,glycan array binding signal (z-score),[28],-0.185
same,glycan array binding signal (z-score),[29],-0.192
same,glycan array binding signal (z-score),[30],-0.189
same,glycan array binding signal (z-score),[31],-0.197
same,glycan array binding signal (z-score),[5]; mutation: G182A,7.13
same,glycan array binding signal (z-score),[32],-0.196
same,glycan array binding signal (z-score),[33],-0.186
same,glycan array binding signal (z-score),[34],-0.192
same,glycan array binding signal (z-score),[35],-0.19
same,glycan array binding signal (z-score),[36],9.32
same,glycan array binding signal (z-score),[37],4.53
same,glycan array binding signal (z-score),[38],-0.182
same,glycan array binding signal (z-score),[39],-0.189
same,glycan array binding signal (z-score),[40],-0.189
same,glycan array binding signal (z-score),[41],-0.187
same,glycan array binding signal (z-score),[42],-0.168
same,glycan array binding signal (z-score),[43],-0.192
same,glycan array binding signal (z-score),[44],-0.183
same,glycan array binding signal (z-score),[45],-0.177
same,glycan array binding signal (z-score),[46],-0.143
same,glycan array binding signal (z-score),[47],-0.191
same,glycan array binding signal (z-score),[48],-0.167
same,glycan array binding signal (z-score),[49],-0.189
same,glycan array binding signal (z-score),[50],-0.195

# Reference: the supplement of paper PMC8728848
